# Measurements published in PubChem BioAssay AID504466 (National Center for Advancing Translational Sciences (NCATS), 2011).
# Screen size: about 330,000 compounds; about 4,200 (1.3%) were called active. About 6% were inconclusive and are not listed. This is one part of a sample in which actives are shown more often than they occur. A number with no mark means an inactive call. Calls follow the shape of the dose curve; as a rule, active = well fitted activation curve with a large enough effect; inconclusive = small, poorly fitted or top-dose-only effect; inactive = no such curve, though single readings can be large or run the other way.
# Assay: qHTS screen for small molecules that induce genotoxicity in human embryonic kidney (HEK293T) cells expressing luciferase-tagged ELG1; also: nearly all actives have a fitted effect of over 60% in size; as to activity change, positive = activation: % of control where 0% means no effect
# Conditions: HEK293T ELG1-luciferase reporter, luminescence, 16 h; series mostly up to 46 µM; activity change, positive = activation: at the top concentration
# Outline: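 HEK293T cells expressing luciferase-tagged ELG1 were exposed to compound or DMSO vehicle for 16 hr at 37 °C and 5% CO2. Luciferase activity was then measured with ONE-Glo after 30 min at room temperature.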
# Potency is read from the fitted curve at half-maximal effect.
Structure (SMILES),"activity change, positive = activation",Potency
O=C(Nc1ccc2c(c1)OCCO2)c1cnccn1,,5.8 µM (active)
COc1ccc(OC)c(-c2csc(NC(=O)COC(=O)C3CC3)n2)c1,2.55%,
CC1CCCCC12NC(=O)N(CC(=O)N1CCN(c3ccccc3)CC1)C2=O (stereo not drawn),-1.11%,
CC[C@]12c3[nH]c4ccc(OC)cc4c3CCN1C(=O)C(CC(=O)NCc1ccco1)C[C@@H]2C(=O)N1CCN(C(=O)C2CC2)CC1 (stereo partly drawn),3.89%,
CC(C)CC1NC(=O)c2cc(Cl)ccc2-n2c1nc1ccccc1c2=O (stereo not drawn),0.392%,
CC1(C)C(c2cccs2)=[N+]([O-])C2(CCCCC2=O)N1O (stereo not drawn),-5.57%,
Cc1ccc(C(=O)OCC(=O)N2CCCCCC2)cc1S(=O)(=O)N1CCOCC1,2.44%,
COc1ccc(-c2cc(C(=O)NCCCn3ccnc3)no2)cc1,0.698%,
CN(C)C(=O)CCc1ccc2c3c([nH]c2c1)[C@]1(C)[C@@H](C(=O)N2CCCCC2)C[C@H](CC(=O)NCCC2=CCCCC2)C(=O)N1CC3,3.62%,
Clc1ccc(-c2csc(-c3ccncc3)n2)cc1,12.6%,
CC[C@]1(C(=O)OC)[C@H]2C(=O)N(Cc3ccccc3)C(=O)[C@H]2[C@H]2CN=C(SCc3ccc(C#N)cc3)N21,-3.52%,
CCN(c1ccccc1)S(=O)(=O)c1cccc(C(=O)NCc2ccccc2CN2CCOCC2)c1,-11.3%,
O=C1c2cccc3c([N+](=O)[O-])ccc(c23)C(=O)N1CC1CCCO1 (stereo not drawn),,20.6 µM (active)
C#CCOCCOCCOCCNc1nc(N2CCN(C(=O)C([C@@H](C)O)n3cc([C@@H](N)CCCCN)nn3)CC2)nc(N2CCN(C(=O)[C@H](CCCCN)n3cc(CN)nn3)CC2)n1 (stereo partly drawn),-2.61%,
CS(=O)(=O)N1CCc2nc(-c3ccccc3)sc2C1,,9.2 µM (active)
CC(C)=C(NC(=O)c1ccccc1)C(=O)N/N=C(\C)c1ccccc1O,4.32%,
O=C(NCCCn1ccnc1)c1cc(-c2ccccc2)on1,,14.6 µM (active)
Cc1nn2c(=O)cc(COC(=O)c3ccc(NC(=O)C(C)(C)C)cc3)nc2s1,-1.82%,
O=C(OCCN1C(=O)c2ccccc2C1=O)[C@@H]1CC(O)CN1S(=O)(=O)c1ccccc1[N+](=O)[O-] (stereo partly drawn),-0.548%,
CCN1C(=O)c2cccc3c(N)ccc1c23,,20.6 µM (active)
Cc1cccc(NC(=O)c2ccc(S(=O)(=O)N(C)c3ccccc3)cc2)n1,-8.84%,
COc1cccc(C(=O)Nc2cccnc2)c1OC,1.69%,
O=C(Nc1cc(C(F)(F)F)ccc1Cl)C(=O)N1CCCCC1,2.63%,
Cc1noc(C)c1S(=O)(=O)N(C)C[C@H]1Oc2ccc(NC(=O)C3CC3)cc2C(=O)N([C@H](C)CO)C[C@@H]1C,-1.19%,
CCn1c2ccc(F)cc2c2nnc(SCCN3CCOCC3)nc21,1.96%,
CN1CCN(c2ccc(NC(=O)c3ccc4c(c3)[nH]c(=O)n4Cc3ccc(F)cc3)cc2)CC1,-2.36%,
O=C1N[C@H](Cc2c[nH]c3ccccc23)COC(=O)[C@H](Cc2ccc(F)cc2)C/C=C\C[C@H]1CC(=O)N(CCO)Cc1ccccc1,-7.25%,
Cc1cc(Cl)c(S(=O)(=O)N(C)C)cc1OCC(N)=O,2.13%,
